The text below walks through data of PubChem BioAssay.

Calls of active or inactive are those of the source.

Chain of Torsin-1A-interacting protein 2 (Homo sapiens) (Q8NFQ8 whole entry, looked up): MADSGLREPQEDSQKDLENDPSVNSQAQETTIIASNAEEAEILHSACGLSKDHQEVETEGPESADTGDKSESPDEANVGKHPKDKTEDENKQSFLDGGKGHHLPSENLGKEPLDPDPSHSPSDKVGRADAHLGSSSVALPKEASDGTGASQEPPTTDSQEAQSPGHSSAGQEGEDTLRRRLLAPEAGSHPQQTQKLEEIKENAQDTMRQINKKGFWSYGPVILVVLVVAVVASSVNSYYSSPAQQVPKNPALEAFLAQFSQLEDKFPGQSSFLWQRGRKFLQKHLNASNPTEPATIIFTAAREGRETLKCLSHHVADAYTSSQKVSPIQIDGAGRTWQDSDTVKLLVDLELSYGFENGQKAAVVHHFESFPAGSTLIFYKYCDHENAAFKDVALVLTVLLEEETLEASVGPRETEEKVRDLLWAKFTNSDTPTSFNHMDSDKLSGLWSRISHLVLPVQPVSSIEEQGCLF

One assay addresses Torsin-1A-interacting protein 2 (Homo sapiens) (UniProt Q8NFQ8). Nature of the assay: small molecules binding lysate-expressed LULL1 – cell lysate, human LULL1 lysate, 635/667 nm fluorescence, primary screen (AID 1092).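 Further: probe is lysate of COS7 cells overexpressing human LULL1; score merges per-feature 667 nm fluorescence with signal-to-noise.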 The conditions noted are these: small-molecule microarray, hLULL1 lysate binding, 635 nm fluorescence; higher = more signal.
Compound `C[n+]1ccc(CCCO)cc1` returned a composite z-score of 0.427.
On the same count and under the same terms, to `CCCC[C@@H]1C[C@H]1[C@@H](NC(=O)c1ccccc1)c1ccc(Cl)cc1` belongs 0.0826.
On the same count and under the same terms, to `C=C(CCCC)/C(=C/C[C@@H](OC(C)=O)c1ccc(CO)o1)c1cc(C(=O)OC)ccc1OC` belongs 2.75.
Still for that read-out and setting: for `CC(C)OC(=O)CC(=O)CC(O)c1cccc(C#N)c1` (centres undefined) the value was 2.15; for `COC(=O)[C@@]1(Cc2ccccc2)[C@H]2c3cc(C(=O)N4CCCC4)[nH]c3C[C@H]2CN1C(=O)c1ccccc1`, 3.51.
In turn, `COc1c(C)cc(-c2cc3c(c(-c4ccccc4)n2)[Si](C(C)C)(C(C)C)OC3)cc1C` gave a composite z-score of -0.495.
On the same count and under the same terms, to `C=CC[C@@]1(C(=O)N2CCCCC2)N=C(c2ccc(OCCCO)cc2)O[C@@H]1c1ccccc1` belongs 3.06; to `CN(C)CCCNC(=O)[C@@H]1c2ccccc2C(=O)N(Cc2ccc(OC(F)(F)F)cc2)[C@H]1c1ccc(CO)cc1`, 2.22.

System in a further assay: not listed separately
Nature of the assay: optical density change of DRC41 E. coli – strain DRC41, OD650, 24 h, E. coli filamentation project, primary screen (AID 1093).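 Further: MC1000 strain lacking acrAB efflux and sulA so SOS filamentation is blocked; test concentration not given here.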 The conditions noted are these: E. coli DRC41 growth, higher = more signal, called active from +8 up or from −8 down.
Take `COC(=O)[C@@]1(Cc2ccc(F)cc2)[C@H]2c3cc(C(=O)N4CCCC4)n(CCc4c[nH]c5ccc(OC)cc45)c3C[C@H]2CN1C(=O)c1ccccc1`: the z-score is -0.803 (inactive).
Regarding `COCCOC(=O)N1C(=O)[C@@]2(c3cc(C#CC4(O)CCCCCC4)ccc31)[C@H](C(=O)N1CCCCCCC1)[C@H]1C(=O)O[C@H](c3ccccc3)[C@H](c3ccccc3)N1[C@@H]2c1ccc(OCCO)cc1`, the z-score is 1.82 (inactive).
The same measure, in the same setting: for `COC(=O)Cn1c(C(=O)N2CCCC2)cc2c1C[C@H]1CN(C(=O)c3ccccc3)[C@@](Cc3ccc(F)cc3)(C(=O)OC)[C@@H]21` the value was 0.782 (inactive); for `NC(=O)N1C(=O)C2C(C1=O)C1C=C(c3ccc(CO)cc3)C2C(C2CC2)N1Cc1sc2ccccc2c1Cl` (centres undefined), 1.34 (inactive).
Same read-out and setting: for `CC=CC(O)C1C=CC2C(=O)N(C)C(=O)C2N1Nc1ccc([N+](=O)[O-])cc1[N+](=O)[O-]` (centres undefined) the value was -1.06 (inactive).
Same read-out and setting: to `CN(C)CCCNC(=O)[C@@]1(c2ccc([N+](=O)[O-])cc2)CC(=O)N(CC23CC4CC(CC(C4)C2)C3)[C@@H]1c1ccc(CO)cc1` belongs -0.279 (inactive).
As for `C=CC1c2cc(O)c(OC)cc2CCN1Cc1sc2ccccc2c1Cl` (centres undefined), the z-score is -0.368 (inactive).
Still for that read-out and setting: for `CC(C)C(=C=CC[C@@H](O)c1ccccc1OCCO)C[C@@H](O)COCc1ccccc1` the value was 1.44 (inactive); for `C=CCN1C(=O)[C@]2(CC=C)N=C(c3ccc(OCCCO)cc3)O[C@@H]2c2ccccc21`, 1.02 (inactive); for `Cc1ccc(S[C@]2(C(=O)NCc3ccccc3)CC(=O)N(C(C)C)[C@@H]2c2ccc(CO)cc2I)cc1`, 0.349 (inactive).
The same measure, in the same setting: for `CO[C@H]1O[C@H](CO)[C@@H](OC(=O)Nc2ccc(C(F)(F)F)cc2)[C@H](OC(=O)Nc2ccc3c(c2)OCO3)[C@H]1OC(=O)Nc1ccc2c(c1)OCO2` the value was -0.298 (inactive).
`CN1C2C=C(CCCO)C(C3C(=O)N(C(N)=O)C(=O)C32)C1c1cccs1` (centres undefined): the z-score is 0.155 (inactive).
The same measure, in the same setting: to `COC(=O)C(CC#Cc1ccc2c(c1)[C@]1(C(=O)N2)[C@H](C(=O)O)[C@H]2C(=O)O[C@H](c3ccccc3)[C@H](c3ccccc3)N2[C@@H]1c1ccccc1OCCO)C(=O)OC` belongs -0.972 (inactive); to `CC(C)CCC[C@@H](C)[C@H]1CC[C@@]2(C)C3=C(CC[C@]12C)[C@@]1(C)CC[C@H](OC(=O)c2ccc(Br)cc2)C(C)(C)C1CC3` (some centres undefined), 2.77 (inactive).
On the same count and under the same terms, for `Cc1ccc(S[C@]2(C(=O)NCCN3CCOCC3)CC(=O)N(Cc3ccccc3C(F)(F)F)[C@@H]2c2ccc(CO)cc2I)cc1` the value was -0.28 (inactive); for `CCCCN1CC=CC23O[C@@H]4C=CCOC(=O)[C@@H]4[C@H]2C(=O)N(CCCO)[C@@H]3C1=O` (some centres undefined), 1.42 (inactive).
Regarding `C=C[C@@H](C)[C@H](OC(=O)Nc1ccc(SC)cc1)c1ccc(OCCO)cc1`, the z-score is 1.18 (inactive).
For the compound `O=c1cccc(-c2cccc(Cl)c2)o1`, the z-score is 0.658 (inactive).
The same measure, in the same setting: to `Cc1ccc(S[C@]2(C(=O)NCC(F)(F)F)CC(=O)N(Cc3ccccc3)[C@@H]2c2ccc(CO)cc2)cc1` belongs -1.68 (inactive); to `COc1ccc([Si](C)(C)[C@H]2[C@H](CC(=O)N3Cc4ccccc4C[C@H]3CO)O[C@@]3(C(=O)N(Cc4cccc(N5CCCCC5=O)c4)c4ccccc43)[C@@H]2C)cc1`, -0.0352 (inactive).
On the same count and under the same terms, for `O=C1OCC=C[C@H]2OC34C=CCN(Cn5nnc6ccccc65)C(=O)[C@H]3N(CCCCCCO)C(=O)[C@@H]4[C@@H]12` (some centres undefined) the value was -0.218 (inactive); for `COCCOC(=O)N1C(=O)[C@@]2(c3cc(C#Cc4ccc(OC)cc4)ccc31)[C@H](C(=O)N1CCN(c3ncccn3)CC1)[C@H]1C(=O)O[C@H](c3ccccc3)[C@H](c3ccccc3)N1[C@@H]2c1ccccc1OCCO`, -0.332 (inactive).
Same read-out and setting: to `O=C1C2C=CC(C(O)c3cc(C(F)(F)F)cc(C(F)(F)F)c3)N(Nc3ccc([N+](=O)[O-])cc3)C2C(=O)N1c1ccccc1` (centres undefined) belongs -1.57 (inactive).
Take `CCOC(=O)C[C@H]1[C@H](OC(=O)Cc2ccc3c(c2)OCO3)[C@@H](NC(=O)Cc2ccc(OC)cc2)c2cc(OCCCO)ccc2N1C(=O)c1ccccc1`: the z-score was 1.26 (inactive).
For the compound `O=C1NCC(=O)N2[C@@H]1C[C@@H](C(=O)O)[C@H]2c1ccc(O)cc1`, the z-score is 0.984 (inactive).
On to `C=C(COC)/C(=C/C[C@@H](OC(=O)c1ccncc1)c1cccc(OCCO)c1)c1cnc2ccccc2c1`, for which the z-score is 0.682 (inactive).
The same measure, in the same setting: to `CCOC(=O)C[C@H]1[C@H](OC(=O)c2ccccc2-c2ccccc2)[C@@H](NC(=O)c2ccc3ccccc3n2)c2cc(OCCCO)ccc2N1C(=O)c1ccc2ccccc2n1` belongs 0.597 (inactive); to `[N-]=[N+]=NCc1ccccc1C[C@]1(C(=O)NCC(O)CO)N=C(c2ccc(OCCCO)cc2)O[C@H]1c1ccccc1CN=[N+]=[N-]` (some centres undefined), -0.172 (inactive).
On to `C[n+]1ccc(CCCO)cc1`, for which the z-score was -2.1 (inactive).
Same read-out and setting: for `CCCC[C@@H]1C[C@H]1[C@@H](NC(=O)c1ccccc1)c1ccc(Cl)cc1` the value was -1.49 (inactive); for `C=C(CCCC)/C(=C/C[C@@H](OC(C)=O)c1ccc(CO)o1)c1cc(C(=O)OC)ccc1OC`, -0.12 (inactive); for `CC(C)OC(=O)CC(=O)CC(O)c1cccc(C#N)c1` (centres undefined), 0.435 (inactive).
On to `COC(=O)[C@@]1(Cc2ccccc2)[C@H]2c3cc(C(=O)N4CCCC4)[nH]c3C[C@H]2CN1C(=O)c1ccccc1`, for which the z-score is -0.156 (inactive).
Same read-out and setting: to `COc1c(C)cc(-c2cc3c(c(-c4ccccc4)n2)[Si](C(C)C)(C(C)C)OC3)cc1C` belongs 0.346 (inactive); to `C=CC[C@@]1(C(=O)N2CCCCC2)N=C(c2ccc(OCCCO)cc2)O[C@@H]1c1ccccc1`, 0.868 (inactive).
On the same count and under the same terms, for `CN(C)CCCNC(=O)[C@@H]1c2ccccc2C(=O)N(Cc2ccc(OC(F)(F)F)cc2)[C@H]1c1ccc(CO)cc1` the value was -0.883 (inactive).
